Bioassay records from PubChem BioAssay.
Sampled rows, rich in hits. Any-hit rate of the full collection: about 12%.
BAZ2B block: blocks human BAZ2B; 360,000 compounds, 4.4% hits; Q9UIF8; Potency, µM (titrated, usually from 114 µM), inactives show at the highest dose activity change, negative = inhibition, usual class: inhibitors; AlphaScreen BAZ2B-H3K14Ac peptide displacement; note: % is set by controls: 0 for no effect and ±100 for the full control effect; nearly all actives have a fitted effect of over 60% in size
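BAZ2B (50 nM) with biotin-H3(5-23)K14Ac peptide (50 nM) in PBS pH 7.4, 0.01% Tween-20, preformed 30 min, then compound 30 min at room temperature; top concentration 110uM. AlphaScreen streptavidin donor/nickel chelate acceptor beads (10 ug/mL final), 20 min dark, signal read.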
JMJD2A Tudor inh: JMJD2A Tudor domain (human) inhibition; AlphaScreen JMJD2A-Tudor / H3K4me3 peptide binding; Potency, µM (top dose mostly 114 µM), inactives show top-dose activity change, negative = inhibition, actives largely listed as inhibitors; 390,000 compounds, 4.4% hits; AID 504339; O75164; note: % is set by controls: 0 for no effect and ±100 for the full control effect; nearly all actives have a fitted effect of over 50% in size
Target sequence (O75164 whole entry, looked up, the tested form may be a part): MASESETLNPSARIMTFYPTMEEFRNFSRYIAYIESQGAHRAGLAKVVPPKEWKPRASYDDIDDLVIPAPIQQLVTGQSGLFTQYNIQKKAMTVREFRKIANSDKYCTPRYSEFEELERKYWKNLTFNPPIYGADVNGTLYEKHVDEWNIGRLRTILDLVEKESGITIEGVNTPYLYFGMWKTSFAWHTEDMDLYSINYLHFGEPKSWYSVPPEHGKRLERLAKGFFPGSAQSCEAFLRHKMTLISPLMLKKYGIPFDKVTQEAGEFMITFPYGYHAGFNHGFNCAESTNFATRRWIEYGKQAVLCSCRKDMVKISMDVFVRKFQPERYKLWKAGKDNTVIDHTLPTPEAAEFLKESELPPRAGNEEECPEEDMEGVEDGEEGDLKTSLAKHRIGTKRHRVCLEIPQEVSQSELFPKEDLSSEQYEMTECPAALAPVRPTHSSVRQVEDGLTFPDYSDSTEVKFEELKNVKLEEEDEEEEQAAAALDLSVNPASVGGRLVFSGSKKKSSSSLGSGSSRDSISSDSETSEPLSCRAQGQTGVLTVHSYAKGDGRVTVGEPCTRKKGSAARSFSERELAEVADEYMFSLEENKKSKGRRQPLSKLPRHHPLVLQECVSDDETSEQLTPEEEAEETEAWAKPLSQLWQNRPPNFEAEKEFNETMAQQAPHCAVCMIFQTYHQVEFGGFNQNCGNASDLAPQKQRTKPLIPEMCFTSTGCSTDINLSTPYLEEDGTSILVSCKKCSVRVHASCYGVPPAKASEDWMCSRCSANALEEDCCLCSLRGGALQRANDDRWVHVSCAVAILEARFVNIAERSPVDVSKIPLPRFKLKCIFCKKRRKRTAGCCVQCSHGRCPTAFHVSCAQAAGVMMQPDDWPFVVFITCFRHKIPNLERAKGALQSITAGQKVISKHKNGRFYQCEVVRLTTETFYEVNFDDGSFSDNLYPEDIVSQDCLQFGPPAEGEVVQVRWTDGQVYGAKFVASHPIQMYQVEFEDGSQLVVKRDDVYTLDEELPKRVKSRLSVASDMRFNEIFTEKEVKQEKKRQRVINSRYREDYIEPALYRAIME
G9a block: G9a (human) methyltransferase inhibition | Potency, µM (highest dose often 102 µM), for inactives: at the highest dose activity, negative = inhibition, usual class: inhibitors | AID 504332 | Q96KQ7 | 350,000 compounds, 8.8% hits | G9a H3K9 monomethylation, AlphaScreen, 2 h; note: % is set by controls: 0 for no effect and ±100 for the full control effect; nearly all actives have a fitted effect of over 75% in size
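Quantitative HTS format: methyltransferase activity on a biotin-tagged H3K9 peptide is measured by AlphaScreen, using a rabbit anti-monomethyl-H3K9 antibody with streptavidin donor and anti-IgG acceptor beads. Final levels are 20 nM enzyme, 500 nM peptide, 20 uM SAM; 2 h RT.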
L3MBTL1 inh: L3MBTL1 (human) inhibition; AlphaScreen L3MBTL1–H3K9me1 peptide binding; Potency, µM (doses to about 57.1 µM), for the others: at the top dose activity, negative = inhibition, actives largely listed as inhibitors; AID 485360; 230,000 compounds, 0.66% hits; Q9Y468; note: % is set by controls: 0 for no effect and ±100 for the full control effect; nearly all actives have a fitted effect of over 60% in size
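Read-out is AlphaScreen signal from streptavidin donor and nickel chelate acceptor beads (10 ug/mL final each) bridging L3MBTL1 (50 nM) and biotinylated K9-monomethylated H3(1-15) peptide (75 nM), after 30 min compound exposure at room temperature.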
HP1b binding inh: blocks HP1-beta chromodomain binding to methylated histone tails | AlphaScreen HP1-beta / biotin-H3K9me3 peptide binding | Potency, µM (titrated, usually from 114 µM), for the others: at the highest dose activity change, negative = inhibition, actives largely listed as inhibitors | 390,000 compounds, 0.56% hits | AID 540317; note: nearly all actives have a fitted effect of over 70% in size
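HP1-beta protein (50 nM final) preincubated 30 min at room temperature with biotinylated H3(1-18)K9me3 peptide (50 nM) in PBS pH 7.4, 0.01% Tween-20, then compound added for 30 min. AlphaScreen streptavidin donor/nickel chelate acceptor beads (10 ug/mL final), 30 min dark, luminescence read.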
Sfp inh: blocks B. subtilis Sfp PPTase activity; Q9F4F7; Biochemical Sfp PPTase activity, qHTS; Potency, µM, inactives show largest response in the series, negative = inhibition, actives largely listed as inhibitors; 310,000 compounds, 3.5% hits; AID 1490;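 note: the enzyme is Sfp with the accession as filed and its product quenches rhodamine fluorescence; 0% = enzyme reaction without inhibitor and -100% = no enzyme wells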
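Sfp 15 nM + cpd, 15 min RT; start w/ rhodamine-CoA 5 uM, BHQ-2-YbbR 12.5 uM (final); 50 mM Hepes pH 7.6, 10 mM MgCl2, 0.01% NP-40, 0.01% BSA; read 525/598 nm at 0 and 30 min.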
Active calls of the source: *; ? = inconclusive; . = no result shown; ! = a repeat was not active; [ ] = remark or other dose. Calls come from the whole dose curve; as a rule, active = well fitted curve in the direction sought with a large enough effect; inconclusive = small, poorly fitted or top-dose-only effect, or another doubt; inactive = no such curve, though single readings can be large; an effect the other way counts as inactive or inconclusive. Potency is the fitted concentration of half-maximal effect.

SMILES | BAZ2B block | JMJD2A Tudor inh | G9a block | L3MBTL1 inh | HP1b binding inh | Sfp inh
COc1ccc(-c2nn(-c3ccccc3)cc2/C=N/Nc2ccc(S(N)(=O)=O)cc2[N+](=O)[O-])cc1OC | ? | -13% | -5% | -8% | 1% | 15%
NC(=S)N/N=C/c1ccc(/C=N/NC(N)=S)cc1 | 2% | -4% | . | 2% | 67% | -3%
CCN(CC)c1cc(C)c2cc(NC(=O)c3ccccc3Cl)ccc2n1 | -4% | -16% | -28%[59 µM] | . | 21% | .
Cc1c(C(=O)N2CCCC(C)C2)sc2ncnc(N3CCCCC3C)c12 (stereo not given) | 0% | -17% | 19% | . | 22% | 79µM*
CC(N)=NCCCC[C@@H](N)C(=O)O | . | . | 10µM*! | . | . | .
Cn1c(SCc2cccc(F)c2)nnc1-c1ccccn1 | 71µM* | 79µM* | 1%[59 µM] | -4% | 19% | 10%
COc1ccc(-c2nnc3n2N=C(c2c(OC)cccc2OC)CS3)cc1OC | . | -24% | . | . | . | 9%
CCOc1ccc(Nc2nc(C)c(NC(=O)c3cccc(OC)c3)c(Nc3ccc(OCC)cc3)n2)cc1 | ? | ? | 11µM* | . | -9% | .
CCN1/C(=C2/OC(=S)N(C)C2=O)Sc2ccccc21 | -7% | -5% | ? | 1% | 56% | -22%
CCOC(=O)C1CCN(C(=O)C2COc3ccccc3C2)CC1 (stereo not given) | 1% | -8% | -3%[59 µM] | . | 11%[57 µM] | .
CCCCCC(=O)NC(=S)Nc1cccc(C(C)=O)c1 | 9% | 2% | 3%[59 µM] | 0% | 34% | 1%
c1ccc2c(OCCCCN3CCCC3)cccc2c1 | 56µM* | 40µM* | 35µM* | -18% | ? | -11%
CC1CCN(S(=O)(=O)N2CCC(C(=O)NCc3ccccc3Cl)CC2)CC1 | 5% | -17% | 3%[59 µM] | . | -12% | .
Cc1ccc(NC(=O)CSc2nnc(C3CC3)n2CC2CCCO2)c(C)c1 (stereo not given) | -2% | 5% | 4% | . | 35% | 3%
N/C(=N\OC(=O)c1csnn1)c1ccc(C(F)(F)F)cc1 | -1% | -5% | 18µM* | 3% | -20% | 56µM*
O=C(COC(=O)c1cncc(Br)c1)Nc1nnc(-c2ccccc2)o1 | . | 50µM* | . | . | 25% | .
N[C@@H](C(=O)O)c1ccc(C(=O)O)c(O)c1 | . | . | . | . | . | 12%
CC1CC=CC2C1C(=O)N(Cc1ccccc1)C2c1ccc(F)c(Br)c1 (stereo not given) | . | 33% | . | . | 81% | -16%
O=C(CN1CCCC1)OCCCC1CCCCC1 | -20% | -17% | 56µM* | -9% | -15% | 7%
NC(=O)CC(NC(=O)c1ccccc1)c1ccc(N2CCN(c3ccccn3)CC2)c([N+](=O)[O-])c1 (stereo not given) | -37% | -29% | 79µM* | -1% | 30% | 10%
Cc1ccc2c(=O)cc(C(=O)Nc3ccc(S(=O)(=O)N(C)Cc4ccccc4)cc3)oc2c1C | 16% | -14% | ? | . | 65% | .
CCSc1nnc(-c2cccnc2)n1Cc1ccco1 | -2% | -18% | -21%[59 µM] | -3% | 5% | 40µM*
O=C(O)CCc1ccc(-c2ccc(Br)cc2)n1-c1ccccc1O | -37% | -30% | ? | . | -4% | .
Cc1cccc(CNC(=O)C2CCN(c3nn4cc(-c5ccc(F)cc5)nc4s3)CC2)c1 | 4% | -3% | 2%[59 µM] | . | 19% | .
O=C(CSc1oc(-c2ccc(F)cc2)nc1S(=O)(=O)c1ccc(Cl)cc1)c1ccccc1 | -14% | -22% | -3%[59 µM] | . | 7% | .
SMILES | BAZ2B block | JMJD2A Tudor inh | G9a block | L3MBTL1 inh | HP1b binding inh | Sfp inh
Cc1ccc(NCC(=O)N=Nc2c(O)n(C)c3ccccc23)cc1 | 18µM* | -25% | . | 23% | 4% | ?
CC(=O)[C@@H]1[C@@H](C(=O)c2ccc(C)cc2)[C@]2(C(=O)Nc3ccccc32)[C@H]2C=Cc3cc(F)ccc3N12 | ? | ? | ? | -3% | -36% | 4µM*
O=C(CN1CCCc2ccccc21)N/N=C/c1ccccc1O | 0% | -9% | 12% | -4% | 19% | -19%
CCC(=S)/C=C1\Sc2ccccc2N1CCCS(=O)(=O)O | ? | 28µM* | . | ? | ? | -104%
CNC(=O)c1[nH]cnc1C(=O)Nc1cccc(OC)c1 | 50µM* | -26% | ? | . | 16% | -24%
COc1ccc(C(=O)NNC(=S)NC(=O)c2ccc(Cl)cc2)cc1 | . | -14% | . | . | 10% | .
Cc1ccccc1S(=O)(=O)NC1OC(=O)C(Cl)=C1Cl (stereo not given) | ? | ? | -13%[59 µM] | -3% | 23% | -28%
Cc1c(NC(=O)c2cc(-c3cccs3)nc3ccccc23)c(=O)n(-c2ccccc2)n1C | -32% | -23% | 30%[59 µM] | 1% | 8% | 20%
CCc1ccccc1NC(=O)N(C)CCc1c(C)nn(C)c1C | 30% | -4% | 36%[59 µM] | . | 69% | .
NC(=O)C(=O)NN=C1C2CC3CC(C2)CC1C3 | -35% | ? | 45µM* | -2% | 1% | 12%
Cc1ccc(-n2nnc(-c3nsc(NC(=O)c4ccccc4C)n3)c2C)cc1Cl | 4% | -1% | -4%[59 µM] | . | 54% | .
O=C(Nc1ccc(S(=O)(=O)Nc2ncccn2)cc1)c1cccnc1 | -1% | 2% | -6% | 3% | 47% | -14%
Cc1ccccc1CC1(CO)CCCN(C(=O)c2ccccc2Cl)C1 (stereo not given) | -12% | -10% | 18%[12.7 µM] | 1% | 16% | 15%
CCN(CC)c1ccc(NC(=O)c2ccc(NC(=O)C3CCCO3)cc2)c(C)c1 (stereo not given) | -37% | -33% | 8.9µM* | -16% | -13% | -3%
CCOC(=O)N1CCC(NCCNC(=O)c2cccs2)CC1 | 79µM* | 1.8µM* | ? | 1% | ? | -20%
O=C(CN1C(=O)C2CCCCC2C1=O)Nc1nc(-c2ccccn2)cs1 (stereo not given) | 35µM* | 79µM* | ? | . | ? | 16µM*
COc1ccc(OC)c(CCNC(=O)CCc2cn(Cc3cc(C)ccc3C)c3ccccc23)c1 | ? | ? | ? | . | 6% | .
COc1cccc(N2CCN(CC(=O)Nc3nnc(-c4ccccc4)s3)CC2)c1 | ? | 89µM* | -6%[59 µM] | -22% | -20% | -1%
Cc1n[nH]c(C)c1NC(=O)CN1CCN(S(=O)(=O)c2ccc(C(F)(F)F)cc2)CC1 | . | 4.5µM* | . | . | ? | .
COc1cccc(N2CCN(C(=O)c3cc4c(=O)n(Cc5cccs5)ccc4nc3C)CC2)c1 | -34% | ? | 2%[59 µM] | . | -21% | .
CC(=O)Nc1nc(=O)c2ccccc2s1 | 4% | -28% | 22µM* | 1% | 16% | ?
Cc1ccc2occ(-c3nn[nH]n3)c(=O)c2c1 | 50µM* | 28µM* | ? | 6% | 15% | -12%
